The supplement of paper PMC8728848
About 410 targets per protein were measured; listed, in parts, are those with the strongest signals and a random draw of the rest.

Experiments:
Experiment in all cases: glycan array binding signal (z-score within array); higher = stronger binding
Conditions in all cases: glycan notation: IUPAC condensed, linker removed
[1] = target: Fuc(a1-2)Gal(b1-3)GalNAc(a1-3)[Fuc(a1-2)]Gal(b1-4)GlcNAc
How it was run: (§1)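 Glycan array data were curated from 3228 arrays in the Consortium for Functional Glycomics database and kept only where the protein sequence was available. Glycan names were converted to IUPAC-condensed notation, and columns mapping to the same glycan were averaged. The binding signal is a within-array Z-score, averaged across arrays of the same protein sequence at different concentrations or buffers and across linkers. Negative Z-scores can be read as non-binding.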

[2] = target: Fuc(a1-2)Gal(b1-3)GalNAc(b1-3)Gal(a1-4)Gal(b1-4)Glc
How it was run: as §1

[3] = target: Fuc(a1-2)Gal(b1-3)GlcNAc(b1-3)[Neu5Ac(a2-6)Gal(b1-4)GlcNAc(b1-6)]Gal(b1-4)Glc
How it was run: as §1

[4] = target: Fuc(a1-2)Gal(b1-4)GlcNAc(b1-3)Gal(b1-4)GlcNAc(b1-2)Man(a1-3)[Fuc(a1-2)Gal(b1-4)GlcNAc(b1-3)Gal(b1-4)GlcNAc(b1-2)Man(a1-6)]Man(b1-4)GlcNAc(b1-4)GlcNAc
How it was run: as §1

[5] = target: Fuc(a1-2)Gal(b1-4)GlcNAc(b1-6)GalNAc
How it was run: as §1

[6] = target: Fuc(a1-2)[Gal(a1-3)]Gal(b1-4)GlcNAc(b1-3)GalNAc
How it was run: as §1

[7] = target: Fuc(a1-2)[Gal(a1-3)]Gal(b1-4)GlcNAc(b1-3)[Fuc(a1-2)[Gal(a1-3)]Gal(b1-4)GlcNAc(b1-6)]GalNAc
How it was run: as §1

[8] = target: Fuc(a1-2)[GalNAc(a1-3)]Gal(b1-3)GlcNAc(b1-2)Man(a1-3)[Fuc(a1-2)[GalNAc(a1-3)]Gal(b1-3)GlcNAc(b1-2)Man(a1-6)]Man(b1-4)GlcNAc(b1-4)[Fuc(a1-6)]GlcNAc
How it was run: as §1

[9] = target: Fuc(a1-2)[GalNAc(a1-3)]Gal(b1-4)GlcNAc(b1-3)GalNAc
How it was run: as §1

[10] = target: Fuc(a1-2)[GalNAc(a1-3)]Gal(b1-4)[Fuc(a1-3)]GlcNAc
How it was run: as §1

[11] = target: Fuc(a1-3)[Gal(b1-4)]GlcNAc(b1-2)Man(a1-3)[Fuc(a1-3)[Gal(b1-4)]GlcNAc(b1-2)Man(a1-6)]Man(b1-4)GlcNAc(b1-4)[Fuc(a1-6)]GlcNAc
How it was run: as §1

[12] = target: Fuc(a1-3)[Gal(b1-4)]GlcNAc(b1-6)[Gal(b1-3)GlcNAc(b1-3)]Gal(b1-4)Glc
How it was run: as §1

[13] = target: Fuc(a1-3)[GalNAc(b1-4)]GlcNAc6S
How it was run: as §1

[14] = target: Gal(b1-3)[Fuc(a1-4)]GlcNAc(b1-2)Man
How it was run: as §1

[15] = target: Gal(b1-3)[Neu5Ac(a2-6)]GalNAc
How it was run: as §1

[16] = target: Gal(b1-3)[Neu5Ac(b2-6)]GalNAc
How it was run: as §1

[17] = target: Gal(b1-4)GlcNAc(b1-2)Man(a1-3)[GlcNAc(b1-4)][Gal(b1-4)GlcNAc(b1-2)Man(a1-6)]Man(b1-4)GlcNAc(b1-4)GlcNAc
How it was run: as §1

[18] = target: Gal(b1-4)GlcNAc(b1-2)[Gal(b1-4)GlcNAc(b1-6)]Man(a1-6)[Gal(b1-4)GlcNAc(b1-2)Man(a1-3)]Man(b1-4)GlcNAc(b1-4)[Fuc(a1-6)]GlcNAc
How it was run: as §1

[19] = target: Gal(b1-4)GlcNAc(b1-3)Gal(b1-4)GlcNAc(b1-2)[Gal(b1-4)GlcNAc(b1-3)Gal(b1-4)GlcNAc(b1-6)]Man(a1-6)[Gal(b1-4)GlcNAc(b1-3)Gal(b1-4)GlcNAc(b1-2)Man(a1-3)]Man(b1-4)GlcNAc(b1-4)GlcNAc
How it was run: as §1

[20] = target: Gal(b1-4)GlcNAc(b1-3)Gal(b1-4)GlcNAc(b1-3)Gal(b1-4)GlcNAc(b1-3)Gal(b1-4)GlcNAc(b1-3)Gal(b1-4)GlcNAc(b1-3)Gal(b1-4)GlcNAc(b1-2)Man(a1-3)[Gal(b1-4)GlcNAc(b1-3)Gal(b1-4)GlcNAc(b1-3)Gal(b1-4)GlcNAc(b1-3)Gal(b1-4)GlcNAc(b1-3)Gal(b1-4)GlcNAc(b1-3)Gal(b1-4)GlcNAc(b1-2)Man(a1-6)]Man(b1-4)GlcNAc(b1-4)GlcNAc
How it was run: as §1

[21] = target: Gal(b1-4)GlcNAc(b1-3)Gal(b1-4)GlcNAc(b1-3)[Gal(b1-4)GlcNAc(b1-3)Gal(b1-4)GlcNAc(b1-6)]GalNAc
How it was run: as §1

[22] = target: Gal(b1-4)GlcNAc(b1-3)Gal(b1-4)[Fuc(a1-3)]GlcNAc(b1-3)Gal(b1-4)[Fuc(a1-3)]GlcNAc
How it was run: as §1

[23] = target: Gal(b1-4)GlcNAc(b1-3)[GlcNAc(b1-6)]Gal(b1-4)GlcNAc
How it was run: as §1

Gal3S(b1-3)GalNAc = target: Gal3S(b1-3)GalNAc
How it was run: as §1

[24] = target: Gal3S(b1-4)[Fuc(a1-3)]GlcNAc
How it was run: as §1

GalNAc(b1-6)GalNAc = target: GalNAc(b1-6)GalNAc
How it was run: as §1

[25] = target: GlcNAc(a1-4)Gal(b1-4)GalNAc
How it was run: as §1

[26] = target: GlcNAc(a1-4)Gal(b1-4)GlcNAc(b1-3)Gal(b1-4)GlcNAc
How it was run: as §1

[27] = target: GlcNAc(a1-4)Gal(b1-4)GlcNAc(b1-3)Gal(b1-4)GlcNAc(b1-3)Gal(b1-4)GlcNAc
How it was run: as §1

[28] = target: GlcNAc(a1-4)Gal(b1-4)GlcNAc(b1-3)Gal(b1-4)[Fuc(a1-3)]GlcNAc(b1-3)Gal(b1-4)[Fuc(a1-3)]GlcNAc
How it was run: as §1

B1: ClecSol-Fc (Cryptosporidium parvum) (protein)
chain: CPEGWISNGEKTRCFKLVTFDRPRTFSHGFKACNDLGGTEVETRRRNGSKETNEYPVTLASVYKLSDEEAIRRTLVEQGDIHKTANGCFVGLRKYAFFRYPPGWYWIDSGSPVSVRDSEINWTSSYNASWLLRFKFPFEKCGFFDIGGLGRRPCWLIDSELSCAVCGTVAYDSGGLNPNKYSELIKQTDEIISKEPKLDLPGYNNLNCTDAWENNLSVGLCQNVSNILDSAWSSYQSSLNFPSINFNWKEDSTNEGGDQVYHNSYLDLPRYKQKKTFYWDQDPGTIPALSDEMKLIGLSAQPTYHPLDRSSSGSFESDSTESGRANEERNDTLEEMIYKQSSDSIEDILVPVTKPIFSDYSSIGRNSGVEEVYSSNVSTISSKGVVFPNTTTSSDNDFTKNNPANSSKHTSTSTTTNTTTTTTRTTTTTTTTTTTTTTTTTTTTETTTTKKSTTATKNTTTT
[1]
  glycan array binding signal (z-score): 0.031
[2]
  glycan array binding signal (z-score): -0.029
[3]
  glycan array binding signal (z-score): -0.161
[4]
  glycan array binding signal (z-score): -0.154
[5]
  glycan array binding signal (z-score): 0.51
[6]
  glycan array binding signal (z-score): 0.003
[7]
  glycan array binding signal (z-score): 0.705
[8]
  glycan array binding signal (z-score): -0.242
[9]
  glycan array binding signal (z-score): -0.169
[10]
  glycan array binding signal (z-score): -0.281
[11]
  glycan array binding signal (z-score): 0.593
[12]
  glycan array binding signal (z-score): 0.068
[13]
  glycan array binding signal (z-score): -0.242
[14]
  glycan array binding signal (z-score): -0.208
[15]
  glycan array binding signal (z-score): -0.235
[16]
  glycan array binding signal (z-score): -0.149
[17]
  glycan array binding signal (z-score): -0.166
[18]
  glycan array binding signal (z-score): -0.266
[19]
  glycan array binding signal (z-score): 0.543
[20]
  glycan array binding signal (z-score): -0.15
[21]
  glycan array binding signal (z-score): -0.114
[22]
  glycan array binding signal (z-score): -0.22
[23]
  glycan array binding signal (z-score): -0.01
Gal3S(b1-3)GalNAc
  glycan array binding signal (z-score): -0.101
[24]
  glycan array binding signal (z-score): 0.021
GalNAc(b1-6)GalNAc
  glycan array binding signal (z-score): -0.238
[25]
  glycan array binding signal (z-score): 18.7
[26]
  glycan array binding signal (z-score): 2.11
[27]
  glycan array binding signal (z-score): 1.61
[28]
  glycan array binding signal (z-score): 0.617
